# From PubChem BioAssay AID540364 (The Scripps Research Institute Molecular Screening Center, 2011)
# Among all 360,000 compounds or so, about 2,000 (0.56%) were called active.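 How the source made its calls: active means activation above the average of all compounds screened plus 3 SD, cutoff fixed separately per campaign (cut at about 7.5% in these data); inactive means the rest.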 The sample as a whole holds a higher share of actives than the screen did.
# Test: GAA850 frataxin promoter reporter upregulation – cell-based, luciferase luminescence, HEK293 lucGAA850, primary screen (AID 540364);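 further: 0% = DMSO wells and 100% = 10 µM SAHA wells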
# Conditions: HEK293 lucGAA850 FXN promoter luciferase reporter, 24 h; at 6 µM; active compounds read high; percent of 10 µM SAHA response
row,Structure (SMILES),activation
1,CCN1C(=O)[C@H]2[C@@H](c3ccc(C)cc3)N3C(=O)N(c4cccc(Br)c4)C(=O)[C@@]3(CC)[C@H]2C1=O,5.85% (inactive)
2,OC(c1ccc(Cl)c(F)c1)c1ncc(-c2ccccc2Cl)[nH]1 (centres undefined),0.22% (inactive)
3,N#Cc1ccc(CSc2ncccn2)cc1,2.06% (inactive)
4,CNc1nc(Nc2ccc(C)c(Cl)c2)nc(N)c1[N+](=O)[O-],17.5% (active)
5,Cc1[nH]c2ccccc2c1C(=O)C(C)Sc1nnc(C2CC2)o1 (centres undefined),-0.9% (inactive)
6,Cc1ccc(Nc2nc(-c3ccc(O)cc3O)cs2)nc1,2.15% (inactive)
7,Cc1onc(-c2c(F)cccc2Cl)c1C(=O)OCC(=O)N1C(C)CCCC1C (centres undefined),0.34% (inactive)
8,COc1cc2c(cc1CNC[C@H]1O[C@@H](n3cnc(C(N)=O)n3)[C@H](O)[C@@H]1O)OCO2,-0.43% (inactive)
9,O=S(=O)(c1ccc(Sc2nnc3ccccn23)nc1)N1CCOCC1,-1.38% (inactive)
10,COC(=O)CN(C(=S)Nc1ccc(Cl)cc1)C1CC(=O)N(c2ccc(OC)cc2)C1=O (centres undefined),1.91% (inactive)
11,COc1ccc(CCNCC(O)Cn2ccc3ccccc32)cc1OC (centres undefined),0.29% (inactive)
12,CCOc1ccc2[nH]c(=O)c(CN(Cc3nnnn3CCc3ccccc3)CC3CCCO3)cc2c1 (centres undefined),1.4% (inactive)
13,O=[N+]([O-])/C=C/c1ccc2c(ccn2Cc2ccccc2)c1,15.3% (active)
14,COc1ccc(-n2cc(-c3ccccc3)c3c(=S)nc[nH]c32)cc1,8.54% (active)
15,Cn1nnnc1SCc1cc(=O)[nH]c2ccccc12,0.27% (inactive)
16,COc1ccc(-c2nnc(SCC(=O)c3cccs3)o2)c(OC)c1,7.8% (active)
17,CCOc1ccc(Nc2oc(Cc3ccccc3)nc2C#N)cc1,7.76% (active)
18,CCSC1(SCC)N=C(N)C2(C#N)C(c3ccccc3)NC(C)=CC12C#N (centres undefined),-1.4% (inactive)
19,CCCNC(=O)CCc1c(C)nc2c(c(C)nn2-c2ccc(C)cc2)c1C,0.2% (inactive)
20,CCOC(=O)C1Sc2[nH]c(=O)sc2C(c2ccc(Cl)cc2)C1C(=O)OCC (centres undefined),-10.5% (inactive)

row,Structure (SMILES),activation
1,Cc1ccc(Sc2cc(C(=O)c3ccccc3C(=O)O)ccc2[N+](=O)[O-])cc1,0.3% (inactive)
2,CSc1ccc(CN2CCC2(C)C(=O)NCc2ccccc2Br)cc1 (centres undefined),0.95% (inactive)
3,Cc1cc(C)nc(SC(C)C(=O)N/N=C/c2cccs2)n1 (centres undefined),-1.1% (inactive)
4,CCCN=C1N(C)C[C@@H]2[C@@H]3C(=O)N(Cc4ccccc4)C(=O)[C@@H]3[C@](C)(C(=O)OC)N12,-0.73% (inactive)
5,CCCCN(CC(=O)NC(C)(C)C)C(=O)C(=O)Nc1ccc2c(c1)OCCO2,0.41% (inactive)
6,COc1ccc(-c2cc(C(=O)N(C)Cc3ccc(OC)c(OC)c3OC)c3ccccc3n2)cc1OC,-6.82% (inactive)
7,COc1ccccc1-c1nnc(SCC(=O)N2CC(C)CC(C)C2)o1 (centres undefined),3.31% (inactive)
8,CCCNC(=O)c1c(Cl)cnn1-c1ccc(C)cc1,7.7% (active)
9,CC(C)CCC(C)NC(=O)c1ccc2nccnc2c1 (centres undefined),9.19% (active)
10,COc1ccc(C2Nc3ccccc3C(=O)N2Cc2ccccc2)cc1Cn1nnc2ccccc21 (centres undefined),-2.6% (inactive)
11,CSCCC(NC(N)=O)C(=O)N(C)CC(=O)Nc1ccc(C)cc1 (centres undefined),0.85% (inactive)
12,O=C(CCC(=O)Nc1ccccc1)N/N=C/c1ccccc1F,0.15% (inactive)
13,O=C(Nc1nccs1)C1CCCN1S(=O)(=O)c1cccc2cccnc12 (centres undefined),-0.14% (inactive)
14,S=C(NCCCc1cnc[nH]1)NCCCN(Cc1ccc(Cl)c(Cl)c1)c1ccc(Br)cn1,-0.12% (inactive)
15,CCOC(=O)N1CCC(c2cc(=O)n(-c3ccccc3)[nH]2)CC1,1.97% (inactive)
16,CCCNC(=O)c1cc(C2CCCCN2S(=O)(=O)c2ccc(C#N)cc2)on1 (centres undefined),1.65% (inactive)
17,CN1C(=O)/C(=C\c2cc(Br)cs2)c2ccccc21,9.69% (active)
18,Cc1ccc(CNC(=O)Nc2nnc([C@H]3C[C@H](O)[C@@H](CO)O3)s2)cc1,0.3% (inactive)
19,O=C(CN1C(=O)NC2(CCCC2)C1=O)NCC1CCCO1 (centres undefined),0.59% (inactive)
20,CC(C)(C)c1ccc(C(=O)NNC(=O)Cc2ccccc2)cc1,3.03% (inactive)

row,Structure (SMILES),activation
1,O=C(Nc1ccc2c(c1)OCCO2)c1cnccn1,7.89% (active)
2,COc1ccc(N(CCC#N)S(=O)(=O)c2ccc(Cl)cc2)cc1,9.52% (active)
3,C[C@H]1CN([C@@H](C)CO)C(=O)CCCn2cc(nn2)CO[C@@H]1CN(C)S(=O)(=O)c1ccc(-c2ccccc2)cc1,-1.7% (inactive)
4,CC(=O)c1ccc(-c2cnc3c(NC=O)cc(-c4cccc(NS(C)(=O)=O)c4)cn23)cc1,-2.27% (inactive)
5,Cc1ccc(OCC(=O)Nc2ccc(-c3nnc(-c4ccco4)o3)cc2)cc1,9.76% (active)
6,Cc1c(C(C)(C)O)[nH]c2ccc(C#N)cc12,2.02% (inactive)
7,CCN(CCN(C)C)C(=O)c1ccc2nc(C)c(N(C)C(=O)CCc3ccccc3)n2c1,0.72% (inactive)
8,CN(N)c1nc(N2CCCC2)nc(N2CCCC2)n1,1.2% (inactive)
9,COc1cccc(CNc2nc(NCc3cccs3)nc3ccsc23)c1,-1.3% (inactive)
10,CCNC(=O)N(CC)C[C@H]1N[C@@](CC)(C(=O)OC)[C@H]2C(=O)N(Cc3ccccc3)C(=O)[C@@H]12,0.95% (inactive)
11,CC(C)(C)NC(=O)NCc1ccco1,0.33% (inactive)
12,CO[C@H]1[C@@H]2C=CO[C@@H](O[C@H]3O[C@@H](CO)[C@H](O)[C@@H](O)[C@@H]3O)[C@@H]2[C@@]2(CO)O[C@@H]12,-1.13% (inactive)
13,Cc1cnc(C(=O)OCc2c(C)cc(C(C)(C)C)cc2C)cn1,1.56% (inactive)
14,NC(=S)NN=C1CCCC(C(F)(F)F)C1 (centres undefined),-0.39% (inactive)
15,N#Cc1c(N)nc2c3c(sc(=N)c2c1N)NC(=O)CC3c1ccccc1Cl (centres undefined),9.37% (active)
16,COc1cccc(-n2c(SCC(=O)NC3CCS(=O)(=O)C3)nc3ccccc3c2=O)c1 (centres undefined),-0.8% (inactive)
17,CC(C)c1ccc(S(=O)(=O)N2CCC3(CC2)OCCO3)cc1,-0.76% (inactive)
18,CSc1ccccc1-c1nnc(-c2ccc(Cl)cc2)o1,5.35% (inactive)
19,COc1ccc(CNC(=O)c2c(C)cc(=O)oc2C)cc1OC,-0.25% (inactive)
